Among the data in PubChem BioAssay (Tox21) are Potency and outcome values, retold here.

Test [1] in a line: Nuclear factor erythroid 2-related factor 2/antioxidant responsive element (Nrf2/ARE) small molecule agonists: qHTS cell viability counter screen in human keratinocytes (AID 1919968; active means well fitted cell-killing curve with a large enough effect in the repeat runs; further: nearly all actives have a fitted effect of over 55% in size). An outline of the steps: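 HaCaT ARE reporter line, 1,500 cells/well; 5 h settle, 37 C/5% CO2; cpd in DMSO pinned; 23 h exposure; CellTiter-Fluor, 1 h; fluorescence.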
The nature of test [2]: Nuclear factor erythroid 2-related factor 2/antioxidant responsive element (Nrf2/ARE) small molecule agonists: luciferase reporter gene qHTS assay in human keratinocytes (AID 1919969). Further: nearly all actives have a fitted effect of over 35% in size. Further: potency means the concentration at half of the fitted maximal effect.
For test [3], the target named is Gonadotropin-releasing hormone receptor (Homo sapiens) (UniProt P30968). Briefly: Human gonadotropin-releasing hormone receptor (GnRHR) small molecule agonists, calcium flux assay in GnRHR-HEK293 cells (AID 1920063). Further: nearly all actives have a fitted effect of over 35% in size. An outline of the steps:
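GnRHR-HEK293, 1500 cells/well, 18 h 37 C/5% CO2; Ca dye 1 h 37 C; cpd pinned (DMSO), agonist mode; kinetic FL 480/540, 3 min, 1 s reads; 15 conc, n=3.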

Test [4] can be described thus: G protein-coupled receptor (GPCR) small molecule agonists, calcium flux assay: HEK293 wild type cell line counter screen (AID 1920065). An outline of the steps: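 Kinetic fluorescence at Ex/Em 480/540, recorded every second over 3 min, served as the read-out after compound addition. Each compound was tested at 15 concentrations in triplicate on cells pre-loaded with calcium dye for 1 h.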

A short description of test [5]: p53 small molecule agonists, cell-based qHTS assay with human liver microsomes (AID 1963577).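 Further: p53 response element beta-lactamase reporter cells with liver microsomes plus NADPH.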 An outline of the steps: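 Metabolically competent format: test substances, human liver microsomes and NADPH (both 0.5 mg/mL final) incubated with p53RE-bla cells 16 h at 37 C. Beta-lactamase reporter signal then quantified by fluorescence.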
Test [6] can be described thus: p53 small molecule agonists, cell-based qHTS assay with rat liver microsomes (AID 1963578). An outline of the steps: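 Each plate received p53RE-bla cells, then compound, then rat liver microsomes and NADPH (both 0.5 mg/mL final). Plates were held 16 h at 37 C, and beta-lactamase activity was detected with LiveBLAzer over 2 h.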
Test [7] in a line: p53 small molecule agonists, cell-based qHTS assay with human liver microsomes: qHTS cell viability counter screen (AID 1963579). Further: nearly all actives have a fitted effect of over 45% in size. An outline of the steps: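 Tox21 library compounds, delivered from DMSO stocks, were tested on p53RE-bla cells together with 0.5 mg/mL human liver microsomes and 0.5 mg/mL NADPH (final) over 16 h at 37 C; CellTiter-Glo luminescence served as the cytotoxicity measure.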

The nature of test [8]: p53 small molecule agonists, cell-based qHTS assay with rat liver microsomes: qHTS cell viability counter screen (AID 1963580). Further: nearly all actives have a fitted effect of over 45% in size. An outline of the steps: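 p53RE-bla HCT-116 cells (4,000/well) rested 5 h at 37 C, then given Tox21 compounds in DMSO with rat liver microsomes (0.5 mg/mL final) plus NADPH (0.5 mg/mL final) for 16 h at 37 C. Viability read by CellTiter-Glo luminescence after 30 min at room temperature.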

Test [9] is described as follows: p53 small molecule agonists, cell-based qHTS assay: qHTS cell viability counter screen (AID 1963581). Further: nearly all actives have a fitted effect of over 45% in size. In a few lines:
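HCT-116 p53RE-bla cells, 4,000/well, plated 5 h before compound pin transfer; 16 h at 37 C; bla substrate 2 h RT; then CellTiter-Glo, 30 min RT, luminescence.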

Test [10] has as its target 5-hydroxytryptamine receptor 2A (Homo sapiens) (UniProt P28223). Briefly: 5-hydroxytryptamine receptor 2A (HTR2A) small molecule agonists, cell-based qHTS assay (AID 1963587). Further: nearly all actives have a fitted effect of over 30% in size. In a few lines: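 HTR2A-CHO cells, plated 18 h at 37 C/5% CO2, dye-loaded 1 h at 37 C; compounds in DMSO added by pin tool (agonist mode). Intracellular calcium flux read as kinetic fluorescence on FDSS over 2 min at 1 s intervals.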

The target of test [11] is Muscarinic acetylcholine receptor M1 (Homo sapiens) (UniProt P11229). Nature of the test: Cholinergic receptor muscarinic 1 (CHRM1) small molecule antagonists, cell-based qHTS assay (AID 1963588). Further: nearly all actives have a fitted effect of over 40% in size. In a few lines: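 CHRM1-CHO calcium-flux assay, antagonist mode. Cells were seeded 18 h, dye-loaded 1 h at 37 C and given compound for 5 min at RT, then acetylcholine was added at 50nM. FDSS fluorescence was read 3 min; 15 concentrations, three runs.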
Muscarinic acetylcholine receptor M1 (Homo sapiens), sequence (P11229 whole entry, looked up): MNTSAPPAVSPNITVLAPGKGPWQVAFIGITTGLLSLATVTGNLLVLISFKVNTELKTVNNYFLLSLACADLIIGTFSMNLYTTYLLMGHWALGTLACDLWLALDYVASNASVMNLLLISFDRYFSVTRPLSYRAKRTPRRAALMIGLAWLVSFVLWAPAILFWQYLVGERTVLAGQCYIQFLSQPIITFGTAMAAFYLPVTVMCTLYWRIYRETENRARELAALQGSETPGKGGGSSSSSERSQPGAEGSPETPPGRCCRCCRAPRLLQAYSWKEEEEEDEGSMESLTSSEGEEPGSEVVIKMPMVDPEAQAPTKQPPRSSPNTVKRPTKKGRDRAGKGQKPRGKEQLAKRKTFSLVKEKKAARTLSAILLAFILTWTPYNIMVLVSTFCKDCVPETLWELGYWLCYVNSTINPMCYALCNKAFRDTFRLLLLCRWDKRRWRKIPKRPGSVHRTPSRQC

For test [12] the target is unchanged. Nature of the test: Cholinergic receptor muscarinic 1 (CHRM1) small molecule agonists, cell-based qHTS assay (AID 1963589). Further: nearly all actives have a fitted effect of over 35% in size. An outline of the steps:
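Human M1 in stable CHO line; 18 h plating, 1 h dye load 37 C; cpd added (agonist mode); Ca2+ fluorescence kinetic read, 1 s intervals; 15 conc, 3 runs.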

Test [13] has as its target Beta-2 adrenergic receptor (Homo sapiens) (UniProt P07550). Nature of the test: Adrenergic beta2 receptor (ADRB2) small molecule antagonists, cell-based qHTS assay (AID 1963592). Further: series mostly up to about 92 µM; nearly all actives have a fitted effect of over 50% in size. An outline of the steps: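 Cells (CHO, stable ADRB2 overexpression) incubated 18-20hr at 37C; compounds added from DMSO; agonist mix (1nM isoproterenol, 100uM IBMX, 25uM Ro-20-1724) added; 0.5hr RT; d2-cAMP and anti-cAMP-cryptate added; 1hr RT; 665/615 nm read.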

For test [14] the target is unchanged. Briefly: Adrenergic beta2 receptor (ADRB2) small molecule agonists, cell-based qHTS assay (AID 1963593).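 Further: CHO cells stably overexpressing human ADRB2.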 An outline of the steps: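 CHO cells stably over-expressing ADRB2 were plated overnight at 37C, then dosed with compounds plus a stimulation mix containing 100uM IBMX and 25uM Ro-20-1724 for 0.5hr at room temperature. cAMP was measured by HTRF competition, 1hr.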

Test [15] has as its target D(2) dopamine receptor (Homo sapiens) (UniProt P14416). Nature of the test: Dopamine D2 receptor (DRD2) small molecule agonists, cell-based qHTS assay (AID 1963594). Further: nearly all actives have a fitted effect of over 35% in size. In a few lines: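 HEK293 cells stably expressing DRD2 were cultured 24 h at 37 C, then given Ro20-1724 (0.1 mM final) and compounds for 10 min at room temperature. NKH477 (200nM) was then added for 30 min. cAMP was read by HTRF.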

Test [16] in a line: p53 small molecule agonists, cell-based qHTS assay (AID 1963582; active means well fitted activation curve with a large enough effect in the signal ratio in the repeat runs, not every such curve was filed as active; the % refers to the signal ratio). An outline of the steps:
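Reporter line: p53RE-bla. Pre-incubation 5 h, 37 C, 5% CO2; compound (DMSO, pin tool) 16 h, 37 C; B/G FRET substrate 2 h RT; fluorescence intensity read.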

Test [17] has as its target 5-hydroxytryptamine receptor 2A (Homo sapiens) (UniProt P28223). Briefly: 5-hydroxytryptamine receptor 2A (HTR2A) small molecule antagonists, cell-based qHTS assay (AID 1963586). Further: nearly all actives have a fitted effect of over 45% in size. An outline of the steps:
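Antagonist-mode intracellular calcium assay: DOI (4 nM) added after 5 min compound pre-incubation at room temperature to dye-loaded HTR2A-CHO cells. Fluorescence followed for 3 min, sampled every second.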

Test [18] is described as follows: cAMP Responsive Elements (CRE) small molecule agonists, cell-based qHTS assay (AID 1963590). An outline of the steps:
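HEK 293T CRE-bla, 2,000 cells/well, 18 h preincubation 37 C/5% CO2; cpds (DMSO) pinned, 3 h; LiveBLAzer B/G FRET substrate, 2 h RT.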

Test [19] can be described thus: cAMP Responsive Elements (CRE) small molecule antagonists, cell-based qHTS assay (AID 1963591; active means well fitted inhibition curve with a large enough effect in the signal ratio in the repeat runs, not every such curve was filed as active; the % refers to the signal ratio). In a few lines: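 Beta-lactamase reporter read by FRET substrate (LiveBLAzer B/G) after 2 h at room temperature. CRE-bla HEK293T cells had received compound plus 0.25 uM (final) NKH477 for 3 h at 37 °C.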
The target in test [20] is D(2) dopamine receptor (Homo sapiens) (UniProt P14416). Briefly: Dopamine D2 receptor (DRD2) small molecule antagonists, cell-based qHTS assay (AID 1963595; active means well fitted inhibition curve with a large enough effect in the signal ratio in the repeat runs, with a control signal flat; the % refers to the signal ratio). In a few lines:
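Human DRD2 antagonist qHTS measuring cAMP by HTRF. The cells are exposed to compound for 10 min, then to NKH477 (200 nM) and quinpirole (12 nM) for 30 min at RT, with Ro20-1724 (0.1 mM) present throughout.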

A number with no mark means an inactive call. Results filed as inconclusive are left out. Calls of active or inactive are those of the source. Unless noted, the call rests on the fitted dose curve.

Gonadotropin-releasing hormone receptor (Homo sapiens), sequence (P30968 whole entry, looked up): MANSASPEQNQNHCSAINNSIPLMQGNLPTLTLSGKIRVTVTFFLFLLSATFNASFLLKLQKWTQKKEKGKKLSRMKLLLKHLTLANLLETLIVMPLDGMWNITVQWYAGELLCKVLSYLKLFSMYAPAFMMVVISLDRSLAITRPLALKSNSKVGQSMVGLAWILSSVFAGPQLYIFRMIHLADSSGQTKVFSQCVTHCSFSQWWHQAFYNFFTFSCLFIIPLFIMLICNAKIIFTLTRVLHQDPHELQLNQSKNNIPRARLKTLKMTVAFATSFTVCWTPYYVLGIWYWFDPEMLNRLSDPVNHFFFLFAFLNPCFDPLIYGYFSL
5-hydroxytryptamine receptor 2A (Homo sapiens), sequence (P28223 whole entry, looked up): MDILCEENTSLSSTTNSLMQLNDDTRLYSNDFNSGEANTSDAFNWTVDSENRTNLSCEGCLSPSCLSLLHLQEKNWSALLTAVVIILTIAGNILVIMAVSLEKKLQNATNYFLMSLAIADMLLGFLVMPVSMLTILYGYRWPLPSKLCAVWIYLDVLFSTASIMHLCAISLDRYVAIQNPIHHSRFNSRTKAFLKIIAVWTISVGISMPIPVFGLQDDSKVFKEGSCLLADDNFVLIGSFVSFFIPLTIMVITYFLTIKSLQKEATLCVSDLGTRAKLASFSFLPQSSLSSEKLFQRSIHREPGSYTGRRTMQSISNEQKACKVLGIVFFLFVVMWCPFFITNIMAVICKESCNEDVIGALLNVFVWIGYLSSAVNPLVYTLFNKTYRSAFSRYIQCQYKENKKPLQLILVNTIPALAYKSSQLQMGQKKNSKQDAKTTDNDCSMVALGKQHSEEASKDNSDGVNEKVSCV
D(2) dopamine receptor (Homo sapiens), sequence (P14416 whole entry, looked up): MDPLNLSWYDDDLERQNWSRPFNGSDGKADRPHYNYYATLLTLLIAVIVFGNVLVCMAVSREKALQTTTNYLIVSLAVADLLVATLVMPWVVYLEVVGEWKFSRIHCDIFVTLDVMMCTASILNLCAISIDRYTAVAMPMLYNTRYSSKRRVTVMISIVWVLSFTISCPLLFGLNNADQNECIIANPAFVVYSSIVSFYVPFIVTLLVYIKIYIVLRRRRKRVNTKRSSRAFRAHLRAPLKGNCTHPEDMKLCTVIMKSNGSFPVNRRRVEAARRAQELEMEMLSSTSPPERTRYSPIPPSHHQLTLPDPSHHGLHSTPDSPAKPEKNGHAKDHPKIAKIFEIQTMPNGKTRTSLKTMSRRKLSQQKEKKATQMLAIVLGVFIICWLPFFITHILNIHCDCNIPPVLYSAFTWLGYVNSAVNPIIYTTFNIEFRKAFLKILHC
Beta-2 adrenergic receptor (Homo sapiens), sequence (P07550 whole entry, looked up): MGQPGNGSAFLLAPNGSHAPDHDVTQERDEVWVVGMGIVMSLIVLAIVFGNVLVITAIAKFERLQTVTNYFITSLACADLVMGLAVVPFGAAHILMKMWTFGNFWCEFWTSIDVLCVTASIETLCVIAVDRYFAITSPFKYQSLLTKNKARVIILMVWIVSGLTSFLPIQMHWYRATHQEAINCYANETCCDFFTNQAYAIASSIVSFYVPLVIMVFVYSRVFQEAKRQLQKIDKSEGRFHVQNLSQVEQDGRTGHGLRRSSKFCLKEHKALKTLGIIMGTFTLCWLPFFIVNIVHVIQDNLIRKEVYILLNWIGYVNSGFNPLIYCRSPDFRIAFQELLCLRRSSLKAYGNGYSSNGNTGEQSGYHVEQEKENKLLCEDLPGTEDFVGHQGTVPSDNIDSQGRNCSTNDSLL

Consider `CC(C)C[C@H](NC(=O)OCC1c2ccccc2-c2ccccc21)C(=O)O`, for which the Potency result in test [1], in [3], in test [5], in test [6], in test [7] and in [8] was “inactive” in each case. Besides, the Potency entry in test [9], in test [10], in test [11], in test [12], in test [13] and in [14] was “inactive” in each case. In [15], the Potency result is “inactive”. Moreover, the Potency in [2] was 611 nM (active). For the same compound, the outcome in test [4] was inactive.

On to `C/C=C(\C)C=O`, for which the Potency entry in test [1], in [2], in [3], in test [5], in [6] and in test [8] was “inactive” in each case. For the same compound, the Potency entry in test [9], in [16], in test [17], in test [10], in [11] and in [12] was “inactive” throughout. The Potency result in [18], in test [19], in test [13] and in test [15] was “inactive” in each case. Besides, in [4], the outcome was inactive.

`Cc1c(N)cccc1Cl`: the Potency entry in test [1], in test [2], in test [3], in [5], in [7] and in test [9] was “inactive” in each case. Moreover, the Potency result in [16], in test [17], in [10], in test [11], in [18] and in test [19] was “inactive” each time. Besides, the Potency result in test [13], in test [15] and in [20] was “inactive” in each case. The outcome in test [4] was inactive.

Take `O=C(O)Cc1ccccc1Oc1ccc(Cl)cc1Cl`: the Potency entry in [1], in [2], in [3], in test [5], in test [6] and in test [8] was “inactive” each time. Moreover, the Potency result in test [9], in test [10], in test [12], in test [19], in test [13] and in test [14] was “inactive” throughout. Besides, the Potency result in [15] and in test [20] was “inactive” throughout. Also, the outcome in test [4] was inactive.

For the compound `[Cl][Sc]([Cl])[Cl]`, the Potency entry in [1], in [2], in [3], in test [6], in [7] and in test [8] was “inactive” throughout. Moreover, the Potency result in test [9], in [16], in [17], in test [10], in test [11] and in [12] was “inactive” throughout. Moreover, the Potency result in test [18], in test [19], in test [13] and in test [20] was “inactive” in each case.

`CCOc1ccccc1O`: the Potency entry in [1], in [2], in test [3], in test [6], in [7] and in test [8] was “inactive” in each case. The Potency entry in [9], in test [16], in [17], in test [10], in [11] and in test [12] was “inactive” throughout. Moreover, the Potency result in [19], in test [13], in [14], in test [15] and in test [20] was “inactive” throughout.
